Cruzain Triton = cruzain (T. cruzi) inhibition with detergent; purified cruzain, Z-FR-AMC fluorescence, 0.01% Triton; Potency, µM, hits mostly inhibitors; actives 0.43% (n = 200,000); P25779; also: nearly all actives have a fitted effect of over 40% in size
Target sequence (P25779 123-467 limits assumed): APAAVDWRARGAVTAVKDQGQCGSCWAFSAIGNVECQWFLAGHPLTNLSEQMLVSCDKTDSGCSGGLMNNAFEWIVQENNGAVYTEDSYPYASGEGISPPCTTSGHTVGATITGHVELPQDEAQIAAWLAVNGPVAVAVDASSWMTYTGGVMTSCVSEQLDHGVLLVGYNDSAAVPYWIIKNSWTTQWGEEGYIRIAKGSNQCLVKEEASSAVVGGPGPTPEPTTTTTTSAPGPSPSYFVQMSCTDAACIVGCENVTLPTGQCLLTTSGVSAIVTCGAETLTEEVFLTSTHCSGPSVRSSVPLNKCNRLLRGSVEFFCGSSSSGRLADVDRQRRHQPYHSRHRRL
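Cruzain (1.5 nM) preincubated 15 min at RT with compound in 100 mM sodium acetate pH 5.5, 5 mM DTT, 0.01% Triton X-100. Reaction started with 2 uM Z-FR-AMC; AMC fluorescence (ex 360/em 450 nm) change over 60 s gave rate.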
Cruzain noTriton = cruzain (T. cruzi) inhibition without detergent | actives 2.3% (n = 200,000) | purified cruzain, Z-FR-AMC fluorescence, no detergent | Potency, µM, hits mostly inhibitors | AID 1476 | P25779; also: nearly all actives have a fitted effect of over 40% in size
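Purified cruzain at 1.5 nM, pre-incubated 15 min with compound at room temperature in 100 mM sodium acetate pH 5.5, 5 mM DTT, 0.00005% Triton X-100. Reaction started with 2 uM Z-FR-AMC; AMC fluorescence increase over 60 s gives rate.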
A number is an active result; 0 = inactive; ? = inconclusive. The list is not random: actives were taken first. Their share in the collection is about 2.5%. Calls follow the shape of the dose curve; as a rule, active = well fitted curve in the direction sought with a large enough effect; inconclusive = small, poorly fitted or top-dose-only effect, or another doubt; inactive = no such curve, though single readings can be large; an effect the other way counts as inactive or inconclusive.

SMILES | Cruzain Triton | Cruzain noTriton
Cc1ccc(CNC(=O)c2ccc3nc4[nH]c5ccccc5c4nc3c2)cc1 | 0 | 25µM
CC(=O)NCCc1nc2ccccc2[nH]1 | 0 | 0
CC1CCc2c(C(=O)OCC(=O)Nc3cccc(S(=O)(=O)N4CCCCCC4)c3)csc2C1 (stereo not drawn) | 0 | ?
CCOC(=O)C1CCN(C(=O)CSc2n[nH]c(-c3ccc(OC)cc3)n2)CC1 | 0 | 0
CC(C)[C@@H]1NC(=O)c2cc([N+](=O)[O-])cc(I)c2NCC[C@@H](C(N)=O)NC(=O)[C@H](CO)NC1=O | 0 | ?
O=C(Nc1nnc(N2CCCCCC2)s1)Nc1ccccc1C(F)(F)F | 0 | 0
CCOc1ccc(NC(=O)C2CC(=O)N(CC)C(=Nc3ccc4c(c3)OCO4)S2)cc1 (stereo not drawn) | 0 | 0
O=S1(=O)c2ccccc2N(Cc2ccc(F)cc2)c2ccccc21 | 0 | ?
COCCOC(=O)c1c(C)n(S(=O)(=O)c2ccc(C)cc2)c2ccc(NS(=O)(=O)c3ccc(C)cc3)cc12 | 0 | 10µM
Cc1ccc(NC(=O)COC(=O)c2csc3c2CCC(C)C3)cc1S(=O)(=O)N1CCCCC1 (stereo not drawn) | 0 | 25µM
C=Cc1ccc(Cn2c(=O)n(-c3cccc(C)c3)c(=O)c3c2c2cc(C)ccc2n3C)cc1 | 0 | 25µM
O=C(CNC(=O)c1ccco1)OC(C(=O)c1ccccc1)c1ccccc1 (stereo not drawn) | 6.3µM | 7.9µM
CSc1ccc(/C=c2\s/c(=C\C(=O)C(C)(C)C)n(CC(=O)NCCC3=CCCCC3)c2=O)cc1 | 0 | 3.2µM
CN(C)c1cccc(C(=O)OC(C(=O)Nc2ccc([N+](=O)[O-])cc2Br)c2ccccc2)c1 (stereo not drawn) | 0 | 15.8µM
COc1ccc(CC(=O)Nc2ccc3nc(N4CCCCC4)cc(C)c3c2)cc1 | 0 | 0
C=CCn1c(SCC(=O)Nc2cccc3ccccc23)nnc1-c1cnccn1 | 0 | 0
Cc1ccccc1CNC(=O)C(=O)NCC(c1ccco1)S(=O)(=O)c1cccs1 (stereo not drawn) | 0 | 0
Cc1cccc(NC(=O)c2c(NC(=O)C(F)(F)F)sc3c2CCCCC3)c1 | 0 | 0
CNc1ncnc2ccc(-c3ccccc3OC)cc12 | 0 | 0
CCOC(=O)c1c(C)[nH]c(C)c1S(=O)(=O)N(C)CC(=O)Nc1cccc(C(F)(F)F)c1 | 0 | 0
CCS(=O)(=O)N1CCc2cc(C(=O)Nc3cc(C(F)(F)F)ccc3Cl)ccc21 | 0 | 0
O=C(CSc1cn(CC(=O)N2CCCC2)c2ccccc12)Nc1ccccc1C(F)(F)F | 0 | 0
Cc1oc2c(cc(NS(=O)(=O)c3cccs3)c3ccccc32)c1C(=O)OC(C)C | 0 | 31.6µM
CCc1ccc(NC(=O)C2CCN(S(=O)(=O)c3c(C)noc3/C=C/c3cccs3)CC2)cc1 | 0 | 0
N/C(=N\OC(=O)Oc1ccccc1)c1cccc([N+](=O)[O-])c1 | 0 | 0
SMILES | Cruzain Triton | Cruzain noTriton
CC1CN=C(Nc2cccc3ccccc23)S1 (stereo not drawn) | 0 | 0
COc1ccccc1CN1CCCC2(CCN(C(C)=O)CC2)C1 | 0 | 0
COc1ccc(S(=O)(=O)Nc2ccc3c(c2)OCO3)cc1 | 0 | 0
CCCN1CCN(CC2=C(C(=O)OCC)C(c3ccc(OC(C)C)cc3)NC(=O)N2)CC1 (stereo not drawn) | 0 | 0
CCOC(=O)c1c(-c2ccccc2)csc1NC(=O)c1cc(=O)c2ccc(C)cc2o1 | 0 | 0
O=C(CSC1=NCCN1)C1COc2ccccc2O1 (stereo not drawn) | 0 | 1.26µM
Oc1cc(O)c2c(c1)O[C@H](c1ccc(O)c(O)c1)[C@@H](O)C2 | 0 | 0
CC(C)(C)C(=O)[C@@H]1[C@@H]2C(=O)N(C3CCCCC3)C(=O)[C@@H]2[C@H]2c3ccccc3C=CN12 | 0 | ?
CC(C)c1ccc(NC(=O)CN2C(=O)CCc3cc(S(=O)(=O)N4CCOCC4)ccc32)cc1 | 0 | ?
CC1=CC(C)(C)Nc2ccc(OC(=O)CN3C(=O)c4cccc5cccc(c45)C3=O)cc21 | 0 | 25µM
Cc1ccc(S(=O)(=O)Nc2ccc(S(=O)(=O)N3CCCC3)cc2)cc1 | 0 | 0
NC(=O)c1c(NC(=O)c2ccc(S(=O)(=O)N(CCCl)CCCl)cc2)sc2c1CCCCC2 | 0 | 4µM
CCOc1cccc(CC(=O)N2CCc3c([nH]c4ccccc34)C2c2ccc(Cl)cc2)c1OCC (stereo not drawn) | 0 | 20µM
CCc1ccc(-c2nn[nH]n2)cc1 | 0 | 0
CCOC(=O)c1[nH]c2ccccc2c1NC(=O)c1ccccc1OC | 0 | 0
Cc1ccc(C)c(NC(=O)c2cc(S(=O)(=O)N3CCc4ccccc4C3)ccc2F)c1 | 0 | 0
N#CCOc1nc(N2CCCC2)nc(N2CCCC2)n1 | 0 | 0
Cc1sc2ncnc(SCC(=O)c3ccc4c(c3)OCCO4)c2c1-c1ccccc1 | 0 | 32µM
Cc1cccc(NCc2nc3ccccc3n2CCOc2ccccc2C)c1 | 0 | 0
CC(C)[N+]1(C)[C@@H]2CC[C@H]1CC(OC(=O)[C@@H](CO)c1ccccc1)C2 (stereo partly drawn) | 0 | 0
Cc1cc(=O)n2nc(N(C)CC(=O)NCc3ccc(Cl)cc3)sc2n1 | 0 | 0

Bioassay records from PubChem.
